{"source": "ChEMBL document CHEMBL3988442", "about": "“University of Dundee, Small-Polar-MMV Screening Library” (2021)", "data": [{"target": "AMP-activated protein kinase, AMPK (Homo sapiens) (UniProt P54646+O43741+P54619+Q9UGJ0+Q9Y478+Q13131+Q9UGI9)", "assay": "AMP-dependent Kinase enzyme assay. An in vitro enzyme assay that detects ADP turnover that is directly proportional to AMPK activity. This uses naive AMPK that is activated during the assay with MK-8722", "type": "functional", "set-up": "scale not given: direction of the effect not stated beside the values", "conditions": "30 µM", "units": {"Percent Effect": "%"}, "values": [{"smiles": "CCOc1ccccc1C(=O)NCc1nncn1C1CC1", "Percent Effect": -9.44}, {"smiles": "COCCC(=O)N1CCCC(CCc2ccc(F)c(F)c2)C1", "note": "(stereo not given)", "Percent Effect": 8.62}, {"smiles": "COC(=O)C(NC(=O)c1cc(F)cc(F)c1)c1cccnc1", "note": "(stereo not given)", "Percent Effect": 2.18}, {"smiles": "CN1CCN(c2ccc(F)cc2NC(=O)NCc2ccon2)CC1", "Percent Effect": 4.16}, {"smiles": "COC(=O)c1ncccc1N1CCN(C(=O)CN2CCOCC2)CC1", "Percent Effect": 5.94}, {"smiles": "O=C(Nc1ccccc1OCCc1ccccn1)N1CC[C@@H](O)C1", "Percent Effect": 8.55}, {"smiles": "COC(=O)c1ncccc1N1CCCC1", "Percent Effect": 9.09}, {"smiles": "CCc1cnc(C(C)NC(=O)N2CCCN(CC(F)F)CC2)s1", "note": "(stereo not given)", "Percent Effect": -2.53}, {"smiles": "CC(C)NC(=O)c1nc(Cn2c(C(F)F)nc3ccccc32)no1", "Percent Effect": 12.9}, {"smiles": "CN(CCNC(=O)Nc1cnn(C)c1)Cc1ccc(F)cc1", "Percent Effect": 0.603}, {"smiles": "CC(NCc1nnc2n1CCCC2)c1nc(Cc2ccccc2)no1", "note": "(stereo not given)", "Percent Effect": -1.56}, {"smiles": "CCC(CO)NC(=O)c1cc(COc2ccc(OC)cc2Cl)[nH]n1", "note": "(stereo not given)", "Percent Effect": -8.13}, {"smiles": "CC(=O)N[C@H]1CCN(C(=O)c2cc(Cn3cnc4ccccc43)[nH]n2)C1", "Percent Effect": -3.06}, {"smiles": "COCCN1C(=O)[C@H]2CC[C@@H]1CN(S(=O)(=O)c1ccc(C#N)cc1)C2", "Percent Effect": 10.8}, {"smiles": "CCN(C)C[C@@H]1CN(C(=O)c2cc(-c3ccc(F)cc3)n[nH]2)C[C@@H]1CO", "Percent Effect": 9.6}, {"smiles": "Cc1nn(C)c2nc(N3CCCCC3c3nccs3)sc12", "note": "(stereo not given)", "Percent Effect": 5.6}, {"smiles": "CO[C@@H]1CCC[C@@H](NC(=O)c2cccc(F)c2)[C@H]1O", "Percent Effect": 10.3}, {"smiles": "CC(=O)Nc1ccc(CN2C[C@H]3CC[C@@H]2CN(c2ncccn2)C3)cc1", "Percent Effect": 13}, {"smiles": "CN(CC(O)C(F)(F)F)C(=O)Nc1cccc(C(F)F)c1", "note": "(stereo not given)", "Percent Effect": -0.316}, {"smiles": "COCCC(=O)N1CCCC(CCC(=O)NCc2cccc(OC)c2)C1", "note": "(stereo not given)", "Percent Effect": 14.2}, {"smiles": "CN(Cc1cnn(C)c1)C(=O)Nc1cccnc1-n1cccn1", "Percent Effect": 0.000815}, {"smiles": "CN(C)c1ccc(C(=O)N2CCC(c3cc4cnccc4[nH]3)CC2)cc1", "Percent Effect": 20.5}, {"smiles": "CC(CN1CCOC1=O)NC(=O)c1cccc2cc[nH]c12", "note": "(stereo not given)", "Percent Effect": 8.07}, {"smiles": "O=S(=O)(NC1CCCOC1)c1ccc(C(F)(F)F)nc1", "note": "(stereo not given)", "Percent Effect": 7.35}, {"smiles": "CNC(=O)CCOC(=O)c1cccc(-n2cccn2)c1", "Percent Effect": 7.17}, {"smiles": "O=C(CCCn1cccn1)N1CCCC(n2cncn2)C1", "note": "(stereo not given)", "Percent Effect": 5.88}, {"smiles": "Cc1nc(NC(=O)NCCCN2CCC(C(N)=O)CC2)sc1C", "Percent Effect": 6.51}, {"smiles": "Cc1cc(C(=O)NC(C)Cc2cccc(Cl)c2)n(C)n1", "note": "(stereo not given)", "Percent Effect": 10.6}, {"smiles": "CS(=O)(=O)NCC1Cc2ccccc2O1", "note": "(stereo not given)", "Percent Effect": -1.87}, {"smiles": "Cc1ccc(-c2nc(C(=O)N(C)CC(=O)N(C)C)cs2)c(C)c1", "Percent Effect": -3.64}, {"smiles": "CCc1nc2n(n1)CC(NCc1cc3ccccc3o1)CC2", "note": "(stereo not given)", "Percent Effect": -3.35}, {"smiles": "COc1ccc(Cc2nnc(NC(=O)C3CC34CCC4)s2)cc1OC", "note": "(stereo not given)", "Percent Effect": 4.1}, {"smiles": "Cc1nonc1CNC(=O)C(C)Oc1cccc(F)c1", "note": "(stereo not given)", "Percent Effect": 11.1}, {"smiles": "CN(C)CC(=O)N1CCN(c2cc(N3CCCC3CO)ncn2)CC1", "note": "(stereo not given)", "Percent Effect": -7.31}, {"smiles": "O=C(Cc1ccon1)NC1CCCN(c2ccccc2F)C1=O", "note": "(stereo not given)", "Percent Effect": 1.71}, {"smiles": "CS(=O)(=O)NC(=O)c1ccn(-c2ccccc2Cl)n1", "Percent Effect": 9.09}, {"smiles": "COCCc1noc(CN2CCN(c3ccc(OC)cc3)C(=O)C2C)n1", "note": "(stereo not given)", "Percent Effect": 4.12}, {"smiles": "Cc1cc(=O)[nH]c(-n2nc(-c3cccs3)cc2N)n1", "Percent Effect": -13.8}, {"smiles": "O=C(NCc1nnnn1-c1ccccc1)c1ccc(C2CCCO2)s1", "note": "(stereo not given)", "Percent Effect": 1.57}, {"smiles": "Cc1noc(C)c1-c1n[nH]c2c1CN(S(=O)(=O)c1ccsc1)CC2", "Percent Effect": 7.37}]}]}
